Source: PubChem BioAssay AID1376 (SRMLSC, 2008)
In all, about 220,000 compounds went through this assay and about 530 (0.24%) were called active. The sample holds actives, similar compounds and a random draw of the others, so the mix is not that of the screen. Potency and affinity values are given separately. Unmarked numbers belong to inactive results. Rule as the data show it: active = inhibition above about 13%; inconclusive = no clear call, values can overlap the other calls; inactive = below that.

Target: Bifunctional protein GlmU (Mycobacterium tuberculosis (strain ATCC 25618 / H37Rv)) (UniProt P9WMN3)
Sequence (P9WMN3 whole entry, looked up): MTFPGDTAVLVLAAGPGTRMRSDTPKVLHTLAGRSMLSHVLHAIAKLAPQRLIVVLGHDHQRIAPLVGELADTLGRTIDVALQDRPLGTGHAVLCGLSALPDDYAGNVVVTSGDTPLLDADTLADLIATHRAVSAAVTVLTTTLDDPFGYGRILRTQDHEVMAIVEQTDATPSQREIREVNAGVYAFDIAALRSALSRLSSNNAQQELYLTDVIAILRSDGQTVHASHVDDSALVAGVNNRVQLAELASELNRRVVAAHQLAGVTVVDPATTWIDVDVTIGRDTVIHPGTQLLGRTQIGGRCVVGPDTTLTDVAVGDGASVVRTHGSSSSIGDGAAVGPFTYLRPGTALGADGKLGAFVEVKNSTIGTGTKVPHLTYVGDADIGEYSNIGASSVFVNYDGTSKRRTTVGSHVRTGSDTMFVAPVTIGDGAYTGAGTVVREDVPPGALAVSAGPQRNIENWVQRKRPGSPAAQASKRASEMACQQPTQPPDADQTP
Assay: inhibition of mycobacterial GlmU enzyme – biochemical, glucosamine-1-phosphate acetyltransferase (AID 1376);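 also: 0% = complete reaction with vehicle and 100% = reaction without substrate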
Conditions: M. tuberculosis GlmU acetyltransferase enzyme assay; hits give high values;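 tested at 30 µM in the primary screen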

First: Oc1c(C(c2ccccc2Cl)N2CCCC2)ccc2cccnc12 (configuration not stated)
Second: Cc1ccc2c(c1)sc1nc(=O)n(-c3ccccc3)c(=O)n12
The inhibition of the first is lower: -1.53% for the first, 4.71% for the second.

Going from `CCc1ccc(CN(C)CCc2ccccn2)cc1` to `COc1ccccc1NC(=O)CCC(=O)N(Cc1ccc(OC)c(OC)c1)c1nccs1`, the inhibition falls from 1.82% to -2.21%.

First: O=C(NCc1ccc2c(c1)OCO2)C1CC(c2cccc(Br)c2)=NO1 (configuration not stated)
Second: COc1ccc(S(=O)(=O)N(C)CC(=O)Nc2ccc3c(c2)OCO3)cc1OC
The inhibition of the first is higher: 5.45% for the first, -3.21% for the second.

Compared with `COc1cc(/C=N/NC(=O)c2ccc(F)cc2)ccc1OC(=O)c1ccco1`, `COc1ccc(OCc2ccc(C(=O)O)cc2)cc1` is lower in inhibition: 1.03% for the first, -5.61% for the second.

Compared with `CCC1=NN(C(=O)c2ccc(Br)cc2)C(O)(c2ccccc2)C1` (configuration not stated), `COc1ccc(OCc2cccc(C(=O)O)c2)cc1` is lower in inhibition: 1.41% for the first, -3.31% for the second.

Compared with `CCN(CC)CCC/C(=N\O)C(O)(c1ccccc1)c1ccccc1`, `CC(C)NC(=O)c1ccccc1NC(=O)CS(=O)(=O)Cc1ccccc1` is lower in inhibition: -1.2% for the first, -2.67% for the second.

First: COc1ccc(C(=O)O)c(O)c1
Second: O=C(O)c1cc(O)ccc1-c1ccc(O)cc1
The inhibition of the first is higher: 1.05% for the first, 0.42% for the second.

First: O=C(NC(=S)Nc1cc(S(=O)(=O)N2CCOCC2)ccc1N1CCOCC1)c1ccco1
Second: CCN(CC)S(=O)(=O)c1ccc(N2CCOCC2)c(NC(=O)Cc2ccccc2)c1
The inhibition of the first is higher: 1.22% for the first, -0.9% for the second.

Compared with `Cc1cc(C)n(CCc2nc(-c3ccc(C(C)(C)C)cc3)cs2)n1`, `Cc1ccc2c(c1)sc1nc(=O)n(-c3ccc(Cl)cc3)c(=O)n12` is higher in inhibition: -7.47% for the first, 2.07% for the second.

Going from `O=C(CS(=O)(=O)Cc1ccccc1)Nc1ccccc1Cl` to `O=C(Cn1nc(-c2ccccc2)c2ccccc2c1=O)Nc1cccc(O)c1`, the inhibition rises from -1.63% to 3.9%.

Going from `CCCCOC(=O)C1CN(c2ccccc2)N=C1C(C)=O` (configuration not stated) to `CCOC(=O)N1CCN(C(=O)CN(c2ccc(OCc3ccccc3)cc2)S(C)(=O)=O)CC1`, the inhibition rises from 3.69% to 4.38%.

Going from `CC(=O)NC(=O)NC1OC(=O)C(Cl)=C1Cl` (configuration not stated) to `Cc1ccccc1S(=O)(=O)NC1OC(=O)C(Cl)=C1Cl` (configuration not stated), the inhibition rises from 2.53% to 9.45%.

Compared with `C#CC[N+](C)(C)CCCCCCCCCC`, `CCCCNC(=O)CNC(=S)N(CCCN1CCOCC1)Cc1cccs1` is higher in inhibition: -5.84% for the first, 3.25% for the second.

First: CCC(c1nnnn1CCC(C)C)N1CCC(C(N)=O)CC1 (configuration not stated)
Second: CCCC(c1nnnn1CC(=O)OCC)N(Cc1cc2ccc(C)cc2[nH]c1=O)C1CCCC1 (configuration not stated)
The inhibition of the first is lower: 2.94% for the first, 7.33% for the second.

Compared with `Cc1ccc(Oc2ccc(OCC(=O)OC3CCS(=O)(=O)C3)cc2)cc1` (configuration not stated), `Cc1ccc(N2C(=O)NC(=O)/C(=C\c3ccoc3)C2=O)cc1` is higher in inhibition: -1.4% for the first, 0.76% for the second.

First: O=C(NCC1CCCO1)c1nc2c(nnn2Cc2ccccc2Cl)c(=O)[nH]1 (configuration not stated)
Second: Cc1ccc(C)c(Cn2nnc3c(=O)[nH]c(C(=O)NCC4CCCO4)nc32)c1 (configuration not stated)
The inhibition of the first is lower: -1.69% for the first, 0.99% for the second.

Going from `Oc1cccc(/C=N/NC(=S)Nc2cccnc2)c1O` to `Oc1ccc(/C=N/NC(=S)Nc2cccnc2)c(O)c1`, the inhibition falls from 5.05% to 3.56%.

Going from `CN(C)S(=O)(=O)c1cccc(NC(=S)N/N=C/c2cc(Br)ccc2O)c1` to `COc1ccc(O)c(/C=N/NC(=S)Nc2cccc(S(=O)(=O)N(C)C)c2)c1`, the inhibition falls from -0.84% to -8.22%.

First: CCN1CCN(c2cc3c(nn2)Oc2ccccc2N3C)CC1
Second: O=C1NC(=O)N(c2ccccc2)C(=O)/C1=C/c1ccoc1
The inhibition of the first is higher: 0.59% for the first, -0.64% for the second.

First: Cc1nc2ccccc2c(=O)n1NC(=O)Cc1ccc([N+](=O)[O-])cc1
Second: Cc1ccccc1C(=O)NNC(=S)NC(=O)c1cccnc1
The inhibition of the first is lower: -0.18% for the first, 4.43% for the second.

Going from `O=C(NC(=S)NNC(=O)c1ccccc1F)c1cccnc1` to `O=C(NNC(=S)NC(=O)c1cccnc1)c1ccccc1`, the inhibition falls from 3.92% to -2.11%.

Work on `O=C(NNC(=S)NC(=O)c1cccnc1)c1ccc(Cl)cc1` yielded an inhibition of -3.46%.

In the case of `OCCN1CCN(C(c2cccs2)c2ccc3cccnc3c2O)CC1` (configuration not stated), the inhibition is reported as 17.8% (active).
In the case of `COc1ccc(-c2ccc(OC)cc2C(=O)O)cc1`, the inhibition is reported as 14.9% (active).
For `CCN(CC)S(=O)(=O)c1ccc(N2CCOCC2)c(NC(=S)NC(=O)c2ccco2)c1`, the inhibition was 14.6% (active).
For `NC(=O)c1ccccc1NC(=O)CS(=O)(=O)Cc1ccccc1`, the inhibition was 14.6% (active).
In the case of `Cc1ccc(S(=O)(=O)NC2OC(=O)C(Cl)=C2Cl)cc1` (configuration not stated), the inhibition is reported as 13.1% (active).
`Cc1ccc2c(c1)sc1nc(=O)n(-c3cccc(Cl)c3)c(=O)n12` was tested, and the inhibition was 38.6% (active).
With `O=C(NCC1CCCO1)c1nc2c(nnn2Cc2ccc(F)cc2)c(=O)[nH]1` (configuration not stated) the inhibition was 13.4% (active).
For `O=C(NC(=S)NNC(=O)c1ccccc1O)c1cccnc1`, the inhibition was 12.9% (active).
With `O=C(NNC(=S)NC(=O)c1cccnc1)c1ccc(F)cc1` the inhibition was 13.5% (active).
